# Laboratory results as given in PubChem BioAssay AID1672 (Johns Hopkins Ion Channel Center, 2009).
# Out of some 310,000 compounds screened, about 2,600 (0.84%) were called active. The entries come from a sample that favours actives as a whole. A number with no mark means an inactive call.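 Rule for the calls: active = fluorescence ratio B-score at or below minus 3 SD of library scores, with starting-brightness B-score within 2 SD (cut at about -4.2 in these data); inactive = the rest.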
# Target: Inward rectifier potassium channel 2 (Mus musculus) (UniProt P35561)
# Assay: inhibitors of mouse Kir2.1 inward-rectifier potassium channel (AID 1672);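 note: channel flux triggered by added potassium and thallium sulfate stimulus; B-score of peak minus minimum fluorescence over baseline after thallium stimulus; more negative B-score means stronger Kir2.1 block with less thallium influx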
# Settings: HEK293-Kir2.1, FluxOR thallium flux fluorescence; at 10 µM; stronger effect = lower value
# Chain of Inward rectifier potassium channel 2 (Mus musculus) (P35561 whole entry, looked up): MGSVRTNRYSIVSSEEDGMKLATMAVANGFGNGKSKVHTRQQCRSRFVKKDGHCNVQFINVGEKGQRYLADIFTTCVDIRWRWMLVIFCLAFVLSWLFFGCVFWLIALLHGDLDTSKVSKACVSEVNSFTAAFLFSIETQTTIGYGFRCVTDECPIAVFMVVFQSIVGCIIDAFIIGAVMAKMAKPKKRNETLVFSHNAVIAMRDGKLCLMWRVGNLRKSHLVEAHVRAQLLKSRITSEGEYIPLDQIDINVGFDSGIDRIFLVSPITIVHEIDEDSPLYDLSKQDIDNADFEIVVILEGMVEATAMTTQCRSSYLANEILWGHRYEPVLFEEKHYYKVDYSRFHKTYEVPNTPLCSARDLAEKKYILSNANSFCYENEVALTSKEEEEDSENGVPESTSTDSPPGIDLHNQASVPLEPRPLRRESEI
row,Compound,B-score
1,C=CCNC(=O)C1CC2c3ccccc3C1c1ccccc12 (configuration not stated),-2.23
2,COc1ccc(C(=O)OCC(=O)c2ccc(Cl)s2)c(OC)c1OC,1.46
3,N#CCCN(C(=O)COC(=O)C1CCN(c2ccc(C(F)(F)F)cn2)CC1)c1ccc(F)cc1,0.96
4,CC12CCC(=O)N1C(C(=O)NCCN1C(=O)S/C(=C\c3ccccc3F)C1=O)CS2 (configuration not stated),1.85
5,O=C(Cc1cccc2ccccc12)NCCC1=CCCCC1,-1.35
6,CCC(C)N(C(=O)CSc1ncnc2c1cnn2-c1ccccc1)C1CCS(=O)(=O)C1 (configuration not stated),0.08
7,COc1ccccc1CCNS(=O)(=O)c1cc2c3c(c1)C(C)C(=O)N3CCC2 (configuration not stated),-5.71 (active)
8,S=C(Nc1ccc(Br)cc1Cl)NC1CCN(Cc2ccccc2)CC1,-0.65
9,Cc1ccc(C)c(CN2CCC(CNC(=O)Nc3ccc(C)c(F)c3)CC2)c1,-0.54
10,CCCNC(=O)c1onc(CSc2ccc(F)cc2)c1C(=O)NC(C)C,-1.25
11,COCCCNC(=S)NC(=O)c1ccccc1,0
12,Cc1ccc(SC(C)C(=O)NCc2ccc(F)cc2)cc1 (configuration not stated),-0.79
13,C=C(C)CNC(=O)c1ccc(OC2CCN(C(=O)COC)CC2)cc1,2.19
14,CN(c1ccc(OCC(=O)O)cc1)S(=O)(=O)c1ccc2ccccc2c1,-1.8
15,CC1(C)CC(N2CCN(C(c3ccccc3)c3ccccc3)CC2)=CC(=[N+]2CCCCC2)C1,-9.72 (active)
16,OCCNCc1cccc(OCc2ccccc2Cl)c1,-5.85 (active)
17,OC(COc1ccc(Br)cc1)CN1CCCC1 (configuration not stated),-0.51
18,O=C(N/N=C/c1cc(Br)c(O)c([N+](=O)[O-])c1)C(O)(c1ccccc1)c1ccccc1,1.06
19,O=C(CSc1nnc(-c2ccco2)n1Cc1ccccc1)NC(=O)NCc1ccco1,-1.04
20,CCOc1cc(/C=N/NC(=O)c2cccc(S(=O)(=O)N3CCOCC3)c2)ccc1OCC(=O)N(C)C,0
21,C=CCN(c1ccc(Cl)cc1)S(=O)(=O)c1cccc(C(=O)OCC(=O)N(C)C)c1,-4.24 (active)
22,COc1ccc(S(=O)(=O)N2CCCCC2)cc1NC(=O)COc1ccccc1,0.95
23,COc1ccccc1C(=O)Nc1ccccc1C(=O)Nc1ccccc1,1.53

row,Compound,B-score
1,Cc1nn(C)cc1C(=O)c1ccccc1,0.22
2,O=C(Nc1cc(Cl)ccc1N1CCOCC1)c1ccc(N2CCCC2=O)cc1,-0.11
3,COc1cc(/C=N/O)cc(Br)c1OS(=O)(=O)c1ccc(C)cc1,-10.4 (active)
4,COc1cccc2[nH]c(C(=O)NCCc3ccccc3)cc12,0.06
5,Cn1c(CO)cnc1SCc1ccccc1,0.48
6,O=C(Nc1ccc(N2CCCCC2)cc1)c1cc(S(=O)(=O)N2CCOCC2)ccc1F,0.53
7,O=C(NCCC1CCCCN1S(=O)(=O)c1ccc(Cl)cc1)C(=O)NCc1ccco1 (configuration not stated),0.39
8,COc1ccc(NC(=O)CCC(=O)N2CCN(S(=O)(=O)c3ccc(C)cc3)CC2)c(OC)c1,-0.19
9,Cc1ccc(OCC(O)CN2CCN(CC(O)COc3ccc(C)cc3Cl)CC2)c(Cl)c1 (configuration not stated),0.66
10,CCOc1ccc(C(c2c(C)[nH][nH]c2=O)c2c(C)[nH][nH]c2=O)cc1OCC,-0.06
11,C=CCNC(=S)N/N=C/c1ccc(OCc2ccccc2)cc1,-1.45
12,Cc1nn(CCOc2ccccc2)c(=O)n1-c1ccccc1F,-0.66
13,CC(C)(C)CC(C)(C)NCC(O)COCCOc1ccc(Br)cc1 (configuration not stated),-6.18 (active)
14,Cc1nnc(SCc2ccc(C(=O)c3ccc(Cl)cc3)o2)n1-c1ccccc1,-6.19 (active)
15,Cc1ccccc1NC(=O)COc1cccc2c1CCNC2=O,-0.1
16,CN(C)C(CNC(=O)c1cccc(S(=O)(=O)Nc2ccc(Br)cc2)c1)c1ccco1 (configuration not stated),0.84
17,C=CCSc1nnc2c(n1)-c1cccc3cccc-2c13,1.16
18,CCOC(=O)c1cc(C(C)C)sc1NC(=O)COC(=O)c1nccnc1N,-0.16
19,CCCCn1c(N)c(N(Cc2ccccc2OC)C(=O)COc2cc(C)ccc2Cl)c(=O)[nH]c1=O,0.8
20,COc1ccc(CCN=C2SCC(=O)N2C)cc1OC,0.11
21,CC1COc2ccccc2N1C(=O)c1cccnc1Cl (configuration not stated),-0.04
22,O=C(Nc1ccc(-c2cscn2)cc1)C1CCCN(Cc2ccc(CO)o2)C1 (configuration not stated),-0.77
23,O=C(Nc1ccc2nc3n(c(=O)c2c1)CCCC3)c1ccc(Cl)nc1,-0.4

row,Compound,B-score
1,COc1ccc(N(Cc2ccccc2)S(=O)(=O)c2cccc(C(=O)O)c2)cc1,-0.29
2,O=C(NCCCc1ccccc1)C(=O)NCC1OCCN1S(=O)(=O)c1ccccc1 (configuration not stated),0.45
3,CCOc1ccccc1OCC(=O)Nc1ccccc1C(=O)NC1CC1,-2.1
4,O=C(COC(=O)Cc1c[nH]c2ccccc12)NCCc1ccccc1,-1.86
5,COc1ccc(CN2CCN(Cc3ccc(OC)c(OC)c3OC)CC2)cc1,0.47
6,COCCCNC(=S)N(Cc1ccccc1)Cc1ccc(F)cc1,-4.64 (active)
7,CC1(C)NC(=O)N(CCCCSc2ccc(Cl)cc2)C1=O,-6.38 (active)
8,CCOc1cc(N2CCOCC2)c(OCC)cc1NC(=O)COc1cccc(Cl)c1,-0.59
9,O=C(CCCN1CCc2[nH]c3ccc(F)cc3c2C1)c1ccc(F)cc1,-7.87 (active)
10,Cc1ccc2nc(SCC(=O)N3CCN(c4ccccc4)CC3)nc(=O)n2c1,-0.66
11,CC(C)(c1ccccc1)c1ccc(OCCN2CCCC2)cc1,-6.84 (active)
12,CC(C)(C)NCC(O)COc1cccc2[nH]c(=O)[nH]c12 (configuration not stated),1.46
13,CCCCN(C(=O)c1ccc(S(=O)(=O)N2CCOCC2)cc1)C1CCS(=O)(=O)C1 (configuration not stated),-1.08
14,CCOc1ccccc1OCCCNCc1ccccc1,-3.69
15,COc1ccccc1CN(C)C(=O)c1cc2ccccc2o1,-0.72
16,Cc1c(C)n2c(SCC(=O)NC3CCCC3)nnc2[nH]c1=O,0.79
17,c1ccc(C2CNCc3c2ccc2ccccc32)cc1 (configuration not stated),-11.2 (active)
18,CCN(CC)C(=O)CC(c1ccc2c(c1)OCO2)c1c(OC)cc(OC)c2c(-c3ccccc3)cc(=O)oc12 (configuration not stated),1.58
19,COc1ccnc2c1c(=O)n(Cc1cccc(F)c1)c(=O)n2C,0.78
20,COc1ccc(-c2csc3ncnc(N4CCN(S(=O)(=O)c5cccc(F)c5)CC4)c23)cc1,0.02
21,COc1ccc(-c2c(C#Cc3ccccc3)c3ccccc3n2C)cc1,0.01
22,CCn1c(=N)n(CC(=O)c2cccc(OC)c2)c2ccccc21,-0.01
23,N=C(N)SCc1cccc2ccccc12,-3.09

row,Compound,B-score
1,N=c1n(CCc2ccccc2)c2ccccc2n1Cc1ccccc1F,-8.75 (active)
2,CCOC(=O)N1CCN(C(=O)c2ccccc2SCC(=O)NCC2CCCCC2)CC1,-1.08
3,CCn1cc(CN2CCC(C(=O)Nc3cccc(-c4cccc(Cl)c4)c3)CC2)cn1,-6.62 (active)
4,COc1ccccc1NC(=O)Nc1nc(CC(=O)Nc2ccccc2F)cs1,-0.89
5,Cc1ccc(-c2nn(-c3ccccc3)cc2C(=O)NCCCN2CCCC2=O)cc1,-0.8
6,COc1ccc(CCNCc2c(-c3ccccc3)n(C)c3ccccc23)cc1,-10.9 (active)
7,CCCCC(=O)NCc1ccc(F)cc1,0.15
8,O=C(Nc1cccc(-c2cscn2)c1)C1CCN(Cc2ccsc2)CC1,-7.36 (active)
9,CC(C)CN(C(=O)COC(=O)c1ccc2ccccc2c1)c1c(N)n(Cc2ccccc2)c(=O)[nH]c1=O,1.03
10,Cc1nc2ccc(C(=O)N(C)CC3CCCN(CCc4ccc(Cl)cc4)C3)cc2[nH]1 (configuration not stated),-1.32
11,Cc1ccc2nc(Nc3ccccc3)cc(C)c2c1,1.96
12,O=C(COc1ccccc1Cl)Nc1ccccc1C(=O)NC1CC1,-1.39
13,COc1ccc(NS(=O)(=O)c2ccc(C)c(C(=O)N(C)Cc3ccc(OC)cc3OC)c2)cc1,0.75
14,CCN(CC)CCOCCOc1ccc(Cl)c2ccccc12,-2.53
15,COc1cc2ccccc2cc1C(=O)Nc1ccncc1,-0.09
16,COc1cc(NC(=O)c2ccccc2NS(=O)(=O)c2ccc(Cl)s2)cc(OC)c1,-4.91 (active)
17,CC(=O)NC(C)c1nc2ccccc2n1Cc1ccccc1F (configuration not stated),-2.56
18,c1ccc2cc(OCCN3CCCC3)ccc2c1,1.22
19,O=C(CN1CCOCC1)Nc1cccc([N+](=O)[O-])c1,-1.26
20,CCCC(C(=O)OCCN(CC)CC)(c1ccccc1)c1ccccc1,-5.06 (active)
21,O=C(Nc1nc2ccc([N+](=O)[O-])cc2s1)c1ccc(S(=O)(=O)N2CCCc3ccccc32)cc1,1.56
22,CCn1c2ccccc2c2cc(NC(=O)C/C(C)=N/NC(=O)c3ccccc3N)ccc21,1.9
23,CCOc1ccc(S(=O)(=O)N2CCN=C2Cc2ccccc2)cc1C,-3.8
